Experimental findings from PubChem BioAssay (Tox21) are described below.

Records with an inconclusive call do not appear. A call without a number means that no potency is given here. Some structures have more than one record in an assay (separate samples or runs), and their calls can disagree. Activity calls are given as the source filed them. Calls come from the whole dose curve; as a rule, active = well fitted activation curve with a large enough effect in the repeat runs; inconclusive = weak or mixed curves; inactive = flat fitted curve, though single readings scatter.
Potency is the fitted concentration of half-maximal effect.

This experiment in a line: Caspase-3/7 induction in HepG2 cells by small molecules, qHTS assay (AID 1346978). Note: nearly all actives have a fitted effect of over 15% in size. To be noted: HepG2 caspase-3/7 activation, Caspase-Glo luminescence, 17 h; series mostly up to 92.4 µM. The text has this: National Center for Advancing Translational Sciences [NCATS] NIH Chemical Genomics Center [NCGC] U.S. Environmental Protection Agency [EPA] National Institutes of Environmental Health Sciences [NIEHS] National Toxicology Program [NTP] Assay overview: Apoptosis is a process of programmed cell death and plays a central role in the development of multicellular organisms. It is a highly regulated process and induces cell death by activating caspases, which are the members of cysteine aspartic acid-specific protease (caspase) family. Caspases involved in apoptosis are classified by their mechanism of action as initiator caspases (caspase-2, -8, -9 and -10) and executioner caspases (caspase-3, -6, and -7). Inhibition of apoptosis results in number of cancers, autoimmune diseases, inflammatory diseases and viral infection. To identify small molecule compounds that induce apoptosis, a homogeneous, luminescent Caspase-Glo 3/7 assay was used. Wild type HepG2 cells were used to screen Tox21 libraries for identifying caspase-3/7 activity inducers.
Assay Protocol Summary: HepG2 cells were dispensed at 2,000 per well in 5uL of culture medium into white solid bottom 1536-well plates (Corning Life Sciences, Corning, NY) using a Multidrop Combi (Thermo Scientific, Waltham, MA) dispenser. The assay plates were incubated at 37 C and 5% CO2 for 5hr, and then 23nL of compounds dissolved in DMSO and positive control were transferred using a Pintool station (Wako, San Diego, CA). The assay plates were incubated at 37C and 5% CO2 for 17hr. For caspase-3/7 activity read, 4uL of Caspase-Glo 3/7 reagent (Promega Corporation, Madison, WI) was added to each well of the assay plates using Flying Reagent Dispenser (FRD, Aurora Discovery, San Diego, CA) and incubated the assay plates at room temperature for 30min. The luminescence signal was quantified using a ViewLux plate reader (Perkin Elmer, Shelton, CT).
Turning to `NNc1ccc(C(=O)O)cc1`, the Potency entry was “inactive”.
Consider `COC(=O)c1ccccc1`, for which the Potency result is “inactive”.
To `CC1=CC2C3CC(C=C3C)C2C1` (stereo not given) belongs “inactive”; to `Cc1ccc(C(=O)c2cc(O)c(O)c([N+](=O)[O-])c2)cc1`, “inactive”.
To `COc1c(Cl)c(Cl)c(Cl)c(Cl)c1Cl` belongs “inactive”.
To `O=C(c1ccccc1)c1ccc(O)cc1O` belongs “inactive”.
`O=C1OC2(c3cc(Br)c(O)c(Br)c3Oc3c2cc(Br)c(O)c3Br)c2c(Cl)c(Cl)c(Cl)c(Cl)c21`: the Potency entry is “inactive”.
With `COc1ccc(OC)c(C(O)CNC(=O)CN)c1` (stereo not given), the Potency result was “inactive”.
`Nc1ccc(Nc2ccccc2)cc1`: the Potency result was “inactive”.
As to `CC(=O)O[C@]1(C(C)=O)CC[C@H]2[C@@H]3C=C(Cl)C4=CC(=O)[C@@H]5C[C@@H]5[C@]4(C)[C@H]3CC[C@@]21C`, the Potency result was “inactive”.
On to `CCOC(=O)C(C#N)=C(c1ccccc1)c1ccccc1`, for which the Potency entry is “inactive”.
In the case of `CCC(C)c1ccccc1O` (stereo not given), the Potency entry is “inactive”.
For `Cc1cc2nc3c(=O)[nH]c(=O)nc-3n(C[C@H](O)[C@H](O)[C@H](O)CO)c2cc1C`, the Potency entry is “inactive”.
As to `CNCCCC12CCC(c3ccccc31)c1ccccc12`, the Potency is 27.3 µM (active).
For `O=C(Nc1ccc([N+](=O)[O-])cc1Cl)c1cc(Cl)ccc1O` the value was “inactive”.
Take `CCCCNS(=O)(=O)c1ccccc1`: the Potency result was “inactive”.
`COC(=O)C1=C(C)NC(C)=C(C(=O)OCCN(C)Cc2ccccc2)C1c1cccc([N+](=O)[O-])c1` (stereo not given): the Potency entry was “inactive”.
For the compound `c1cc(-c2ccncc2)ccn1`, the Potency result is “inactive”.
For `C=CC(C)(CCC=C(C)C)OC(C)=O` (stereo not given) the value was “inactive”; for `CC(C)CC(C)(O)C#CC(C)(O)CC(C)C` (stereo not given), “inactive”; for `C#C[C@]1(O)CC[C@H]2[C@@H]3CCC4=Cc5oncc5C[C@]4(C)[C@H]3CC[C@@]21C`, “inactive”.
For the compound `CC(C)Oc1ccc2c(=O)c(-c3ccccc3)coc2c1`, the Potency result was “inactive”.
Consider `CCC(C)OC(=O)c1ccc(O)cc1` (stereo not given), for which the Potency result is “inactive”.
On to `Brc1cc(Oc2cc(Br)c(Br)c(Br)c2Br)c(Br)c(Br)c1Br`, for which the Potency entry was “inactive”.
In the case of `OC1CCCCCCCCCCC1`, the Potency result was “inactive”.
As for `CN1C(C(=O)Nc2ccccn2)=C(O)c2ccccc2S1(=O)=O`, the Potency entry is “inactive”.
In the case of `c1ccc2c(c1)Oc1ccccc1S2`, the Potency result is “inactive”.
As for `c1ccncc1`, the Potency entry was “inactive”.
Regarding `OC[C@H]1O[C@@H]2O[C@H]3[C@H](O)[C@@H](O)[C@@H](O[C@H]4[C@H](O)[C@@H](O)[C@@H](O[C@H]5[C@H](O)[C@@H](O)[C@@H](O[C@H]6[C@H](O)[C@@H](O)[C@@H](O[C@H]7[C@H](O)[C@@H](O)[C@@H](O[C@H]8[C@H](O)[C@@H](O)[C@@H](O[C@H]1[C@H](O)[C@H]2O)O[C@@H]8CO)O[C@@H]7CO)O[C@@H]6CO)O[C@@H]5CO)O[C@@H]4CO)O[C@@H]3CO`, the Potency result was “inactive”.
As for `O=CCCCC=O`, the Potency entry was “inactive”.
As to `Nc1ncn([C@@H]2O[C@H](CO)[C@@H](O)[C@H]2O)c(=O)n1`, the Potency result is “inactive”.
To `COC(C)COC(C)COC(C)CO` (stereo not given) belongs “inactive”; to `C=C(C)C1CC=C(C)CC1` (stereo not given), “inactive”; to `c1ccc2sc(SSN3CCOCC3)nc2c1`, “inactive”.
Turning to `O=C1c2cccc(O)c2C(=O)c2c(O)cccc21`, the Potency entry was “inactive”.
Regarding `O=C(c1ccc(OCCN2CCCCC2)cc1)c1c(-c2ccc(O)cc2)sc2cc(O)ccc12`, the Potency is 68.7 µM (active) and inactive.
Regarding `CCCCCCCCCC(=O)OC`, the Potency entry is “inactive”.
Regarding `CN(C)C(=N)N=C(N)N`, the Potency result was “inactive”.
Take `O=S(=O)(O)c1ccc(O)cc1`: the Potency entry was “inactive”.
For the compound `CCC(C)CO` (stereo not given), the Potency entry is “inactive”.
